Assay results taken from PubChem BioAssay AID753 (Emory University Molecular Libraries Screening Center, 2007).
This is one part of the list. Results filed as inconclusive are left out. Calls of active or inactive are those of the source.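 How the source made its calls: active means percent of control activity at or below 60%; inconclusive means HPLC trace unusable from injection failure or solvent front hiding peaks; inactive means the rest, plus ubiquitin peak ratio over a set limit.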

target: Ubiquitin carboxyl-terminal hydrolase BAP1 (Homo sapiens) (UniProt Q92560); assay: BAP1 ubiquitin ester hydrolysis inhibition – biochemical, Ub-ethyl ester substrate, HPLC readout, orthogonal assay, confirmation (AID 753); settings: purified BAP1, Ub-ethyl ester hydrolysis; at 20 µM, active compounds read low
Sequence (Q92560 whole entry, looked up): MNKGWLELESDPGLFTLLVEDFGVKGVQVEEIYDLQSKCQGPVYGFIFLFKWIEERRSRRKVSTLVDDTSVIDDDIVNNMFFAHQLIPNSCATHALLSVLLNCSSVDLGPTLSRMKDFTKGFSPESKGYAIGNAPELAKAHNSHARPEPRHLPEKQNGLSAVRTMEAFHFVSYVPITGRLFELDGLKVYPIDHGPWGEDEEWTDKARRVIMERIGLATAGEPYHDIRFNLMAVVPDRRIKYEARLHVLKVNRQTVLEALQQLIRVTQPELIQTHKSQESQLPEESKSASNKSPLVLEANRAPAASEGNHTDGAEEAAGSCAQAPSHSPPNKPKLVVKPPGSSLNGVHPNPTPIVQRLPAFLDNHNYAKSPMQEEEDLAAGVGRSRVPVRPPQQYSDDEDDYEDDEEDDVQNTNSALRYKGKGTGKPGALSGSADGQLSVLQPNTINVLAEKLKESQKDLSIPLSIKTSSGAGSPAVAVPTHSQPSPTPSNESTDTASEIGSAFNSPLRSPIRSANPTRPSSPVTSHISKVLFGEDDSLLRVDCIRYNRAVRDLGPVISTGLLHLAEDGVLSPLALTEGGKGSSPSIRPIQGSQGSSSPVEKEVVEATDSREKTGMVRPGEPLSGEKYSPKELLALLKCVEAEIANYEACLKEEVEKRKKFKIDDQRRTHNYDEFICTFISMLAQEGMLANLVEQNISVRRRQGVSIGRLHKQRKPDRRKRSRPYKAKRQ

% of control activity, inactive:
Fc1ccc(-c2ccc(-c3nn4c(-c5ccco5)nnc4s3)o2)cc1 106%
C=CCn1c2ccccc2c2nnc(SC(CC)C(=O)Nc3nc(C)c(C(=O)OCC)s3)nc21 (configuration not stated) 73.6%
Fc1ccc2nc(Nc3nc4c(s3)CCCC4)sc2c1 142%
O=c1c2ccccc2nc(CSc2nnnn2-c2ccccc2)n1-c1ccccc1 83.3%
CCC(c1nnnn1C1CCCC1)N(Cc1cccs1)Cc1cc2cccc(C)c2[nH]c1=O (configuration not stated) 99.7%
N#Cc1c(/N=C/N2CCCC2)oc(-c2ccccc2)c1-c1ccccc1 111%

outcome, inactive:
CCOc1ccc(CN(Cc2ccco2)C(c2cccs2)c2nnnn2C(C)(C)C)cc1 (configuration not stated)
